# PubChem BioAssay
# Calls of active or inactive are those of the source. Unless noted, how the calls were made is not given here.
# Legend:
# [1] = test system: Wnt5a (protein binding on small-molecule microarray); assay: small molecules binding Wnt5a protein – biophysical, small-molecule microarray, 635/667 nm fluorescence, primary screen (AID 1142); conditions: 635 nm fluorescence, higher = more signal;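 further: fluorescence read at 667 nm with signal to noise per printed feature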
# [2] = ATP-based viability of Huh7 replicon cells – cell-based, CellTiter-Glo luminescence, basal, 48 h, cytotoxicity control for HCV replication inhibitor project, primary screen (AID 1143); conditions: higher = more signal, called active from +8 up or from −8 down;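 further: Huh7 hepatoma cells carrying a hepatitis C replication reporter with no stimulus; test concentration not given here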
# [3] = Pseudomonas biofilm growth suppression – PAO1 strain, BacTiter-Glo luminescence, LB-PBS, primary screen (AID 1144); conditions: P. aeruginosa PAO1 biofilm, 12 h, higher = more signal
# [4] = basal CRE-LacZ reporter activity in PC12 – cell-based, unstimulated, primary screen (AID 1145); conditions: no forskolin, luminescence, 4.5 h, higher = more signal, called active from +8 up or from −8 down
# [5] = forskolin-driven CRE-LacZ activity in PC12 – cell-based, CRE-LacZ reporter, forskolin-stimulated, primary screen (AID 1146); conditions: luminescence, 4.5 h, higher = more signal, called active from +8 up or from −8 down;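 further: PC12 cells with 6xCRE LacZ reporter stimulated by forskolin 10 µM; beta-galactosidase reporter signal reflecting CREB driven transcription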
# [6] = biological target: Streptavidin (Streptomyces avidinii) (UniProt P22629); assay: compounds binding control protein streptavidin – biophysical, small-molecule microarray, 635/667 nm fluorescence, artefact control for SMM compound annotation, primary screen (AID 1147); conditions: higher = more signal;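 further: signal reflects streptavidin binding to arrayed compounds as a control protein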
# Streptavidin (Streptomyces avidinii), sequence (P22629 whole entry, looked up): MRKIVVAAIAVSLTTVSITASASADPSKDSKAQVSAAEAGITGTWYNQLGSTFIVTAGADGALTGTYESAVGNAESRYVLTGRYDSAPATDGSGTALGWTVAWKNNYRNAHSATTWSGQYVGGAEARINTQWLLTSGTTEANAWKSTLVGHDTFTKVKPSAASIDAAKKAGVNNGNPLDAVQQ
# [7] = probe aInhba binding on compound microarray – biochemical, small-molecule microarray, 635/667 nm fluorescence, primary screen (AID 1148); conditions: higher = more signal;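 further: score merges 667nm spot fluorescence with signal-to-noise for antibody binding to printed compounds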
# Torsin-1A (Homo sapiens) [8] = biological target: Torsin-1A (Homo sapiens) (UniProt O14656); assay: TOR1A wild-type binding on microarray – cell lysate, small-molecule microarray, lysate, 635/667 nm, primary screen (AID 1149); conditions: COS7 hTOR1A-WT lysate, 635 nm fluorescence, higher = more signal
# Torsin-1A (Homo sapiens), sequence (O14656 whole entry, looked up): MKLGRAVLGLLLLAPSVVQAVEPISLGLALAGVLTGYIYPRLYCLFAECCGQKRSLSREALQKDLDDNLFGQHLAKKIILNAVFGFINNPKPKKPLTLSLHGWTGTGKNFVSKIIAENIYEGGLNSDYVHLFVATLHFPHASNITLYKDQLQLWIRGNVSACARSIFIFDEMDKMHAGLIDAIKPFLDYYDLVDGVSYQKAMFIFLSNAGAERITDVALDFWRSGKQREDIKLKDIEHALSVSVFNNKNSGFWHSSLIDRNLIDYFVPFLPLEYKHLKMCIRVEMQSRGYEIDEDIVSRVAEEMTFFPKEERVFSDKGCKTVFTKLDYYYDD
# Torsin-1A (Homo sapiens) [9] = biological target: Torsin-1A (Homo sapiens) (UniProt O14656); assay: torsin A mutant lysate binding on microarrays – cell lysate, small-molecule microarray, COS7 lysate, 635/667 nm fluorescence, primary screen (AID 1150); conditions: COS7 hTOR1A mutant lysate, 635 nm fluorescence, higher = more signal;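 further: score pools 667 nm emission and signal to noise measuring lysate protein binding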
# [10] = test system: Sonic hedgehog protein (Shh); assay: Sonic hedgehog microarray binding compounds – biochemical, small-molecule microarray, 635/667 nm fluorescence, primary screen (AID 1151); conditions: 635 nm fluorescence, higher = more signal;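 further: Shh protein binding to compounds spotted on small-molecule microarray slides; score combines spot fluorescence intensity with signal-to-noise across triplicate slides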
# [11] = optical density shifts of acrAB sulA E. coli – strain DRC41, OD650, 48 h, E. coli filamentation inducer project, primary screen (AID 1152); conditions: higher = more signal, called active from +8 up or from −8 down;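 further: E. coli MC1000 strain DRC41 lacking acrAB efflux pump and sulA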
# [12] = probe aLefty1 binding on compound microarray – biochemical, small-molecule microarray, 635/667 nm fluorescence, primary screen (AID 1153); conditions: higher = more signal;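 further: score merges spot fluorescence with signal-to-noise ratio from the scanned slide images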
# [13] = plasmodial surface anion channel blockers, osmotic lysis – cell-based, P. falciparum Indochina, OD700, 1 h, primary screen (AID 1154); conditions: P. falciparum Indochina infected RBC osmotic lysis, higher = more signal, called active from +8 up or from −8 down
# [14] = plasmodial surface anion channel blockers, osmotic lysis – cell-based, P. falciparum Indochina, OD700, 2 h, primary screen (AID 1155);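 further: lysis reports solute entry through the parasite surface anion channel PSAC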; conditions: P. falciparum Indochina infected erythrocytes, higher = more signal, called active from +8 up or from −8 down
# [15] = changes in parasitized red cell lysis, either direction – P. falciparum Indochina, OD700, 3 h, PSAC antagonist project, primary screen (AID 1156); conditions: P. falciparum-infected erythrocytes, osmotic lysis, higher = more signal, called active from +8 up or from −8 down
# [16] = plasmodial surface anion channel blockers, osmotic lysis – cell-based, P. falciparum Indochina, OD700, 18 h, primary screen (AID 1157); conditions: P. falciparum Indochina infected erythrocytes, osmotic lysis OD700, 18 h; higher = more signal, called active from +8 up or from −8 down
# [17] = S6 kinase pathway phospho-S6 level changes – cell-based, A549, cytoblot, luminescence, serum-stimulated, primary screen (AID 1158); conditions: 5 h, higher = more signal;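 further: serum-stimulated A549 lung adenocarcinoma cells; signal is phosphorylated S6 detected by cytoblot immunostaining with HRP secondary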
# [18] = biological target: NADPH oxidase 2 (Homo sapiens) (UniProt P04839); assay: compounds shifting NOX2 Amplex Red fluorescence – cell-based, HEK293-NOX2, PMA-stimulated, NOX inhibitor project, primary screen (AID 1159); conditions: 45 min, higher = more signal, called active from +8 up or from −8 down; further: test concentration not given here
# NADPH oxidase 2 (Homo sapiens), sequence (P04839 whole entry, looked up): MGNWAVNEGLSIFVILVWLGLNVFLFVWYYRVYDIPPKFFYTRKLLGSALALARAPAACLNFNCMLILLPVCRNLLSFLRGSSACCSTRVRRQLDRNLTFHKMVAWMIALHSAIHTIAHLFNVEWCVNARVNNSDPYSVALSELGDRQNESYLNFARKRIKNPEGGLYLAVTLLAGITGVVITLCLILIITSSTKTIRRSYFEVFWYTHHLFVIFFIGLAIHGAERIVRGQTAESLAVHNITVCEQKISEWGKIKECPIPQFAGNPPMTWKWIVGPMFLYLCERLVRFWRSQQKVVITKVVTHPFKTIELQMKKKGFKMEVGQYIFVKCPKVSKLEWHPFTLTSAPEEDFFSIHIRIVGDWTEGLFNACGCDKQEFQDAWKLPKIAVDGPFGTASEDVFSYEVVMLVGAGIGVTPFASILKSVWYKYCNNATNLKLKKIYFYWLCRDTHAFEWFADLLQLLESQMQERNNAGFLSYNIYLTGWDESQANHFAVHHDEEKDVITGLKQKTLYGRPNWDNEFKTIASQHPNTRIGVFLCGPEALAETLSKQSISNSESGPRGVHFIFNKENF
# [19] = biological target: NADPH oxidase 4 (Homo sapiens) (UniProt Q9NPH5); assay: compounds shifting NOX4 Amplex Red fluorescence – cell-based, HEK293-NOX4, tetracycline-induced, NOX inhibitor project, primary screen (AID 1160); conditions: HEK293-NOX4, Amplex Red H2O2 fluorescence, 45 min; higher = more signal, called active from +8 up or from −8 down
# NADPH oxidase 4 (Homo sapiens), sequence (Q9NPH5 whole entry, looked up): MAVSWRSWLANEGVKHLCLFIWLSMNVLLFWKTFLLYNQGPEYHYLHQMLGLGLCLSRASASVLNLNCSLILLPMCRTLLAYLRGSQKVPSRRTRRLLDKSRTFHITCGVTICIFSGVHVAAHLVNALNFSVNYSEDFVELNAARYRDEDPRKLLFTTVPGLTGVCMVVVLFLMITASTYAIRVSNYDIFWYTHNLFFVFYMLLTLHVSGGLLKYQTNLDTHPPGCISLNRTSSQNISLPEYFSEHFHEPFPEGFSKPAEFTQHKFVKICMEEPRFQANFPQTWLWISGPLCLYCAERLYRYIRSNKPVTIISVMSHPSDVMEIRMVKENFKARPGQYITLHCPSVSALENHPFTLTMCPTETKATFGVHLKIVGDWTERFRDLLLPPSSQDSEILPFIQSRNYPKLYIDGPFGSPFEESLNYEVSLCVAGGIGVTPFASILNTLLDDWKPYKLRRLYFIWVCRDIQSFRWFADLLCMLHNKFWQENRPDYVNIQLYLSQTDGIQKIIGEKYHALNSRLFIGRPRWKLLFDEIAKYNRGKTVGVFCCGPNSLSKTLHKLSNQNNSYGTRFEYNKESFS
# [20] = biological target: NADPH oxidase 5 (Homo sapiens) (UniProt Q96PH1); assay: compounds shifting NOX5 Amplex Red fluorescence – cell-based, HEK293-NOX5, NOX inhibitor project, primary screen (AID 1161); conditions: HEK293-NOX5, ionomycin, 45 min, higher = more signal
# NADPH oxidase 5 (Homo sapiens), sequence (Q96PH1 whole entry, looked up): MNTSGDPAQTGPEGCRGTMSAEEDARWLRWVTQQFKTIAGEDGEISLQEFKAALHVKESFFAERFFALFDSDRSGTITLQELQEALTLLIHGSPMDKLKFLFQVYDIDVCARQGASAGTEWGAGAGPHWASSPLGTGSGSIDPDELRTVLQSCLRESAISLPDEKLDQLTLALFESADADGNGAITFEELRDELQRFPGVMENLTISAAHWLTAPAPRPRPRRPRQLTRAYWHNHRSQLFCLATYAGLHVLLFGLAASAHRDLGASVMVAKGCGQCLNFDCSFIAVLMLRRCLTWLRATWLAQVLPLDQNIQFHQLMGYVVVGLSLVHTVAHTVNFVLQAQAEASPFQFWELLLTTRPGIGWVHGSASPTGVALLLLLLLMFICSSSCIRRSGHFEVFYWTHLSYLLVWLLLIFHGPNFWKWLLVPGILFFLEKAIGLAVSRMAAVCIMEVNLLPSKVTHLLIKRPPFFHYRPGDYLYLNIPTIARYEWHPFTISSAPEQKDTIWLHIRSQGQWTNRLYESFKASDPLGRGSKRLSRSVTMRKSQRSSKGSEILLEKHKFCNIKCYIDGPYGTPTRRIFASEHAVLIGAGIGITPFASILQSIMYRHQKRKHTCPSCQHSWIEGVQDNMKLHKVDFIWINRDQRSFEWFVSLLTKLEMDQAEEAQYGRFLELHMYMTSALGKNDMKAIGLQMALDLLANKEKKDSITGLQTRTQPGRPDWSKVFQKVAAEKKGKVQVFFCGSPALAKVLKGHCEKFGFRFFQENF
compound,measurement,setting,value
COc1cc2c(cc1O)C(C)N(Cc1ccc([N+](=O)[O-])o1)CC2 (stereo not given),composite z-score,[1],0.322
same,z-score,[2],0.143 (inactive)
same,z-score,[3],-0.158 (inactive)
same,z-score,[4],-0.258 (inactive)
same,z-score,[5],1.6 (inactive)
same,composite z-score,[6],0.97
same,composite z-score,[7],0.303
same,composite z-score,Torsin-1A (Homo sapiens) [8],0.682
same,composite z-score,Torsin-1A (Homo sapiens) [9],0.897
same,composite z-score,[10],0.0196
same,z-score,[11],-0.984 (inactive)
same,composite z-score,[12],0.245
same,z-score,[13],18.3 (active)
same,z-score,[14],2.09 (inactive)
same,z-score,[15],0.831 (inactive)
same,z-score,[16],0.424 (inactive)
same,z-score,[17],-0.31
same,z-score,[18],-4.17 (inactive)
same,z-score,[19],-2.17 (inactive)
same,z-score,[20],-3.28
C[C@@H]1ON(c2ccc(C(=O)OC(C)(C)C)cc2)[C@H](c2ccc(O)cc2)[C@H]1C(=O)N1C(=O)OC[C@H]1Cc1ccccc1,composite z-score,[1],0.218
same,z-score,[2],-2.96 (inactive)
same,z-score,[3],0.133 (inactive)
same,z-score,[4],1.22 (inactive)
same,z-score,[5],0.419 (inactive)
same,composite z-score,[6],0.922
same,composite z-score,[7],-0.0552
same,composite z-score,Torsin-1A (Homo sapiens) [8],0.438
same,composite z-score,Torsin-1A (Homo sapiens) [9],0.616
same,composite z-score,[10],0.596
same,z-score,[11],-0.476 (inactive)
same,composite z-score,[12],0.119
same,z-score,[13],3.71 (inactive)
same,z-score,[14],0.709 (inactive)
same,z-score,[15],-0.348 (inactive)
same,z-score,[16],0.87 (inactive)
same,z-score,[17],0.363
same,z-score,[18],-0.394 (inactive)
same,z-score,[19],-0.43 (inactive)
same,z-score,[20],-0.209
COC(=O)[C@@]1(Cc2ccc(OC)cc2)[C@@H]2C(=CC(=O)[C@H]2CC(=O)C(=O)N(C)C)CN1C(=O)c1ccccc1,composite z-score,[1],0.956
same,z-score,[2],-3.7 (inactive)
same,z-score,[3],-0.946 (inactive)
same,z-score,[4],0.0109 (inactive)
same,z-score,[5],0.0777 (inactive)
same,composite z-score,[6],1.23
same,composite z-score,[7],1.04
same,composite z-score,Torsin-1A (Homo sapiens) [8],0.0826
same,composite z-score,Torsin-1A (Homo sapiens) [9],0.387
same,composite z-score,[10],-0.671
same,z-score,[11],-2.06 (inactive)
same,composite z-score,[12],0.485
same,z-score,[13],2.07 (inactive)
same,z-score,[14],0.584 (inactive)
same,z-score,[15],0.481 (inactive)
same,z-score,[16],1.38 (inactive)
same,z-score,[17],0.808
same,z-score,[18],-0.192 (inactive)
same,z-score,[19],1.39 (inactive)
same,z-score,[20],1.32
CC[C@H]1C2=C3C(CC[C@H]4C(OCc5ccc(F)cc5C(F)(F)F)OC[C@](C)([C@@H]34)N(C(=O)OC(C)(C)C)C2)C(COC)C1COC (stereo not given in full),composite z-score,[1],-0.173
same,z-score,[2],0.0724 (inactive)
same,z-score,[3],1.02 (inactive)
same,z-score,[4],-0.379 (inactive)
same,z-score,[5],1.01 (inactive)
same,composite z-score,[6],-0.214
same,composite z-score,[7],0.029
same,composite z-score,Torsin-1A (Homo sapiens) [8],-0.0927
same,composite z-score,Torsin-1A (Homo sapiens) [9],-0.0476
same,composite z-score,[10],-1.3
same,z-score,[11],-1.22 (inactive)
same,composite z-score,[12],0.409
same,z-score,[13],-0.0734 (inactive)
same,z-score,[14],-0.0681 (inactive)
same,z-score,[15],0.337 (inactive)
same,z-score,[16],0.297 (inactive)
same,z-score,[17],-0.371
same,z-score,[18],-0.67 (inactive)
same,z-score,[19],-1.45 (inactive)
same,z-score,[20],-1.54
COCCOC(=O)N1C(=O)[C@@]2(c3cc(C#Cc4ccc(OC)cc4)ccc31)[C@H](c1ccc(O)cc1)N1[C@H](c3ccccc3)[C@H](c3ccccc3)OC(=O)[C@H]1[C@@H]2C(=O)N1CCCCCCC1,composite z-score,[1],0.608
same,z-score,[2],-0.86 (inactive)
same,z-score,[3],-0.144 (inactive)
same,z-score,[4],0.0653 (inactive)
same,z-score,[5],0.895 (inactive)
same,composite z-score,[6],1.25
same,composite z-score,[7],1.12
same,composite z-score,Torsin-1A (Homo sapiens) [8],-0.0107
same,composite z-score,Torsin-1A (Homo sapiens) [9],0.913
same,composite z-score,[10],0.379
same,z-score,[11],-0.329 (inactive)
same,composite z-score,[12],2.12
same,z-score,[13],0.0963 (inactive)
same,z-score,[14],0.0379 (inactive)
same,z-score,[15],-1.3 (inactive)
same,z-score,[16],-0.0483 (inactive)
same,z-score,[17],-0.307
same,z-score,[18],0.877 (inactive)
same,z-score,[19],0.482 (inactive)
same,z-score,[20],0.391
